# APOBEC3G inh: inhibitors of human APOBEC3G DNA deaminase; Q9HC16; recombinant A3G, ssDNA deamination FAM/TAMRA fluorescence; inhibition, % at 20 µM; 330,000 compounds, 0.28% hits; AID 493012;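 active means inhibition of at least 40% at 20 µM, with no more than 30% in the related APOBEC3A deaminase screen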;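 further: plate controls were DMSO wells with A3G for no effect and wells lacking A3G enzyme for full effect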
# APOBEC3A inh: human APOBEC3A DNA deaminase inhibition; 330,000 compounds, 0.41% hits; inhibition, % at 20 µM; recombinant A3A, FAM/TAMRA ssDNA deamination fluorescence; P31941;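 active means at least 40% inhibition at 20 µM here, with at most 30% in a related deaminase screen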;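 further: plate controls were A3A with DMSO for no effect and wells lacking A3A enzyme for full effect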
# Target sequence (P31941 whole entry, looked up): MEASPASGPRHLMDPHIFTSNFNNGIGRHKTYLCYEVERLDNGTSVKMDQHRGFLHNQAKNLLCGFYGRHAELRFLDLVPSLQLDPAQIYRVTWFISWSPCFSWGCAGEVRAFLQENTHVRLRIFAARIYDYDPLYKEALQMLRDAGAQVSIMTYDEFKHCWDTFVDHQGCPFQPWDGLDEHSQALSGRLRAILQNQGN
# MLLE-PAM2 inh: blocks PAM2 peptide binding to the PABP1 MLLE domain; P11940; GST-MLLE / FITC-PAM2 fluorescence polarization; inhibition, % at 20 µM; 360,000 compounds, 0.36% hits; in the data active means inhibition above about 35%, passing the limit was not always enough;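 further: plate controls were DMSO wells with GST-MLLE for no effect and wells lacking GST-MLLE protein for full effect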
# PHOSPHO1 inh: inhibitors of human PHOSPHO1 phosphatase. recombinant PHOSPHO1, absorbance phosphatase assay. inhibition, % at 13.3 µM. 290,000 compounds, 1.1% hits; in the data active means inhibition above about 60%
# PABP polyA inh: blocks human PABP binding to poly(A) RNA. fluorescence polarization. calls only at 35 µM. 290,000 compounds, 1% hits. AID 2014;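 further: calls also rest on retests at 20 µM and on dose response follow-up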
# eIF4H FP inh: inhibitors of RNA binding by human eIF4H. Q15056. eIF4H fluorescence polarization binding assay. inhibition, % at 35 µM. 290,000 compounds, 0.94% hits. AID 2012;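 further: calls also rest on retests at 20 µM and on dose response follow-up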
# A3G conf: confirmation of human APOBEC3G DNA deaminase inhibitors; shares compounds with APOBEC3G inh; 890 compounds, 72% hits; inhibition, % at 20 µM; recombinant A3G ssDNA deaminase, UDG/FAM-TAMRA fluorescence;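 active means inhibition reaching a set limit in any replicate at 20 µM, the limit being 80% of the first screen's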
# UDG A3G counter: E. coli UDG inhibition in APOBEC3G counter-screen; UDG counterscreen, FAM/TAMRA oligo fluorescence; inhibition, % at 20 µM; AID 504715; 710 tested, under 10 active; shares compounds with APOBEC3G inh;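 active means compounds giving 40% or more inhibition at 20 µM in any one of the three replicates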;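 further: plate controls were DMSO wells with UDG and oligo for no effect and DMSO wells lacking both for full effect; inhibitors lower the FAM signal released by uracil excision and alkaline cleavage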
# Active calls of the source: *; i = inactive; ? = inconclusive; / = no result shown; + = active, no number. Rows were chosen to be rich in hits. Some 2.6% of all compounds tested hit in one or more screens of this group. Unless noted, how the calls were made is not given here.
SMILES,APOBEC3G inh,APOBEC3A inh,MLLE-PAM2 inh,PHOSPHO1 inh,PABP polyA inh,eIF4H FP inh,A3G conf,UDG A3G counter
Oc1cc2c(cc1O)C1c3ccc(O)c(O)c3OCC1(O)C2 (centres undefined),61*,2,37,44,i,92,69*,/
O=C(Nc1cccnc1Cl)c1cc(-c2cccc(O)c2)on1,-7,1,4,18,i,-8,/,/
CCOc1ccc(-c2cnc(NCc3cccc4ccccc34)n2CCOC)cc1,-1,0,13,24,i,8,/,/
CCSC1=NC2(CCCCC2)Nc2sc3c(c21)CCCC3,59*,1,-4,95*,i,2,39*,/
Cc1cc(-c2nsc(=O)o2)c(S(C)(=O)=O)s1,66*,3,17,69*,i,1,69*,/
O=C(Nc1ccnn1C1CCN(Cc2cc3ccccc3[nH]2)CC1)C1CCOC1 (centres undefined),1,2,6,8,i,-3,/,/
O=C(CCCSc1ccc(Cl)cc1)Nc1cc(S(=O)(=O)N2CCOCC2)ccc1O,51*,-3,30,/,/,/,73*,1
O=C(c1ccc(-c2ccccc2)c(F)c1)C1CCCN(CCCn2cccn2)C1 (centres undefined),2,-7,4,32,i,36,/,/
CCOC(=O)c1c(NC(=O)c2cccc(N3C(=O)CCC3=O)c2)sc2c1CCN(CC)C2,-7,0,-17,32,i,-8,/,/
CSCCC(NC(=O)c1ccc(C)o1)C(=O)O (centres undefined),0,-1,8,25,i,-1,/,/
COCCn1nnnc1C(c1cccs1)N1CCN(c2nc3ccccc3s2)CC1 (centres undefined),57*,3,-6,-62,i,-9,0,/
COc1ccccc1N1CCN(C(=O)Cc2c(C(=O)O)[nH]c3ccc(Cl)cc23)CC1,-3,-2,4,3,i,3,/,/
COc1ccc(S(=O)(=O)Nc2nnc(C(C)(C)C)s2)cc1,50*,5,37,98*,i,4,20*,2
CCn1c(CSc2nc3ccccc3[nH]2)n[nH]c1=S,46*,2,-12,45,i,14,55*,-2
CC(NC(=O)CCc1nnc(CCCc2ccccc2)o1)c1ccccc1 (centres undefined),-1,5,-3,3,i,1,/,/
Cc1ccc(CN2CCN(/N=C\c3cccc([N+](=O)[O-])c3)CC2)cc1,-8,-6,16,4,i,-4,/,/
O=C1c2ccccc2C(=O)N1CC(O)COCc1ccccc1 (centres undefined),-7,-4,18,50,i,-13,/,/
S=c1[nH]nc(-c2ccccn2)n1/N=C/c1ccc(Cl)cc1,50*,-6,-32,-4,i,-4,82*,-4
CCOC(=O)C1=C(C)N(c2ccc(C)cc2)C(=O)/C1=C\c1ccc(O)c(OC)c1,77*,2,17,12,i,-6,6,/
Cc1ccc(NC(=O)CSc2ccc(-c3ccccn3)nn2)cc1F,-5,-5,0,47,i,-4,/,/
CC[n+]1c(C)sc2sc3ccccc3c21,55*,25,/,53,+,15,67*,/
Cc1ccc(NC(=O)C(C)S)cc1 (centres undefined),/,/,36,-17,i,1,/,/
Cn1c(-c2sccc2OCc2ccccc2)n[nH]c1=S,45*,-1,11,99*,i,0,78*,-4
C=CCn1c(-c2cc(Cl)ccc2OC)n[nH]c1=S,46*,-5,-13,92*,i,-2,81*,2
N#Cc1cccc(N=c2ssnc2Cl)c1,74*,2,/,-86,i,-5,88*,-3
SMILES,APOBEC3G inh,APOBEC3A inh,MLLE-PAM2 inh,PHOSPHO1 inh,PABP polyA inh,eIF4H FP inh,A3G conf,UDG A3G counter
CC(=O)N(C1=C(Cl)C(=O)c2ccccc2C1=O)C1CCCCC1,83*,5,26,-82,i,-3,92*,-1
O=C(Cc1ccc(Cl)cc1Cl)Nc1cccc(S(=O)(=O)Nc2ccccc2F)c1,56*,8,19,74*,i,2,74*,0
CCc1ccc(NC(=O)CSc2nc(=O)n(CCCN(C)C)c3c2CCC3)cc1,65*,-1,1,/,/,/,-7,1
c1cc(SSc2ccncc2)ccn1,65*,5,13,33,i,2,71*,/
Cc1cccc(N2CCN(C(=S)c3ccc([N+](=O)[O-])cc3)CC2)c1,55*,1,26,-11,i,-4,44*,0
O=C(O)CCCCCN1C(=O)/C(=C/c2cn(-c3ccccc3)nc2-c2cccs2)SC1=S,/,/,-24,/,/,/,/,/
CCOC(=O)/C=C/C(=O)Nc1cccc([N+](=O)[O-])c1,40*,4,28,-7,i,4,64*,4
CCCCn1c(-c2ccco2)n[nH]c1=S,63*,-2,9,10,i,24,66*,4
CCCn1c(SCC(=O)NCc2ccc(Cl)cc2)n[nH]c1=O,-8,-2,-2,4,i,-2,/,/
CC(C)(C)OC(=O)CNC(=O)c1[nH]cnc1C(=O)NC(c1ccccc1)c1ccccc1,-15,-1,-15,-24,i,7,/,/
Cc1cc(O)c(/C=N/Nc2ccccc2Cl)c(=O)o1,47*,-2,8,-93,i,0,3,-2
Cc1ccc(C(=O)c2c(NC(=O)CSc3nnc(N)s3)sc3c2CCCC3)cc1,45*,0,15,-12,i,3,-3,/
Cc1cc[n+](-c2[nH]c(=O)sc2/C=N/N=C(\[O-])c2ccncc2)cc1C,-4,-4,29,14,i,30,/,/
O=C(CSc1nccn1-c1cccc(Cl)c1)NO,-5,-5,6,-23,i,-4,/,/
CC(=C\c1ccccc1)/C=C1/SC(=S)N(CCC(=O)Nc2ccccn2)C1=O,-2,0,/,-13,i,21,/,/
NNc1cc(C(=O)O)ccc1Cl,40*,-3,32,-106,i,-8,20,-2
C[C@H](O)[C@@H]1CN2CCc3c([nH]c4ccc(-c5ccc6c(c5)OCO6)cc34)[C@@H]2C[C@@H]1N(C)C(=O)NC1CCCCC1,/,/,-12,/,/,/,/,/
CCOCC(=O)Nc1nnc(COc2ccc(Cl)cc2)s1,41*,2,37*,95*,i,4,20*,-3
Cc1ccc(C)c(OCCC(=O)NCCc2ccc(S(N)(=O)=O)cc2)c1,-16,-4,5,51,i,-8,/,/
Cc1csc(SCC(=O)Nc2sc3c(c2C#N)CCC3)n1,42*,6,-3,16,i,8,7,/
O=S(=O)(Nc1ccc(Cl)cc1)c1ccc(N2CCOCC2)c(NC(=S)NC2CC2)c1,46*,1,22,-7,i,-4,32*,2
O=C(COC(=O)c1ccc(F)cc1F)Nc1ccc2[nH]c(=O)[nH]c2c1,3,4,-19,12,i,21,/,/
COc1ccc(OCc2nnc(SCC(=O)c3c(N)n(C)c(=O)n(C)c3=O)n2-c2ccccc2F)cc1,3,8,/,17,i,-10,/,/
Cc1ccc(C(=O)CSc2nnnn2C(C)C)c(C)c1,54*,-3,-10,35,i,-8,4,-2

# Compound activity as filed in PubChem BioAssay.
